From PubChem BioAssay (NCI)
Compounds without any hit were thinned out: in the full panel of roughly 83,000, 20% have a hit.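 Percent growth is the endpoint: 0 to 100 indicates growth inhibition (40 means 60% inhibition), 0 means no net growth, and negative values indicate cell death.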 Activity calls are given as the source filed them. How the source made its calls: active means growth percent below 10; inactive means the rest.

test system: HL-60(TB) leukemia; assay: NCI-60 one-dose screen, 48 h (100 = growth as untreated, 0 = no growth, -100 = all killed); conditions: 10 µM unless noted

| Structure (SMILES) | growth |
| --- | --- |
| COc1ccc(-c2cc(-c3ccc(Nc4nc(Nc5ccc(Cl)cc5)nc(Nc5ccc(Cl)cc5)n4)cc3)no2)cc1 | -43.5% (active) |
| NC(C(=O)O)C(O)c1ccco1 (stereo not given) | 116% (inactive) |
| CCn1c(SCc2ccc(C)cc2)nnc1-c1nn(-c2ccc(Cl)cc2Cl)c(-c2ccc(Cl)cc2)c1C | -13.1% (active) |
| Nc1nc(N)c2c(n1)NC(c1ccc(Cl)cc1)CC(c1cccc(Nc3ccncc3)c1)=N2 (stereo not given) | 39% (inactive) |
| COc1cc(C(=O)/C=C/c2c(-c3cccs3)nc3sccn23)cc(OC)c1OC | 1.04% (active) |
| CC(=O)NC(O)C(Cl)Cl (stereo not given) | 105% (inactive) |
| Cc1cc(Cc2cc(C)cc(C(C)(C)C)c2O)c(O)c(C(C)(C)C)c1 | 59.3% (inactive) |
| C/C(=C(/c1ccc(O)cc1)c1ccc(Cl)cc1)c1ccccc1 | -20.7% (active) |
| N#Cc1c(N)nc(Cl)c(C#N)c1C(=O)c1ccccc1 | 6.29% (active) |
| COc1ccc(C(=O)NNc2nc(Cl)nc(N3CCN(C(c4ccccc4)c4ccccc4)CC3)n2)cc1 | 21.3% (inactive) |
| COC1CC(OC(=O)c2ccc([N+](=O)[O-])cc2)C(COC(=O)c2ccc([N+](=O)[O-])cc2)O1 (stereo not given) | 97% (inactive) |
| Clc1ccc(/C=N\N=C\c2ccc(Cl)c(Cl)c2)cc1Cl | 135% (inactive) |
| OCCn1cc(-c2nc(-c3c[nH]c4ncccc34)cs2)c2cc(F)ccc21 | 60.3% (inactive) |
| Cc1nc2sc(C(=O)Nc3cccc(Cl)c3C)c(N)c2cc1C(=O)/C=C/c1ccccc1 | 2.75% (active) |
| COc1ccc(CN2C(=O)C(Cl)=C(Nc3cccc(C(F)(F)F)c3)C2=O)cc1 | 29% (inactive) |
| CCCCCCCCCCCCCC(=O)C(C)N (stereo not given) | 14.6% (inactive) |
| COc1ccc(-c2cc(=O)c3c(OC)c4ccoc4cc3o2)cc1 | 117% (inactive) |
| COc1cc(-c2nc3ccccc3[nH]2)ccc1OCC(=O)N=Nc1c(O)[nH]c2ccc(Cl)cc12 | -30.8% (active) |
| CCN1CCN(c2nc(C)cc(NCc3cc(Nc4ccnc5cc(Cl)ccc45)ccc3F)n2)CC1 | -7.3% (active) |
| C=C[C@@H]1CCC/C=C/[C@@H]2C[C@H](O)C[C@H]2[C@H](O)/C=C/C(=O)O1 | 8.25% (active) |
| Cc1ccccc1NC(=O)CN(C)C | 87.9% (inactive) |
| Cn1cc2c(c1)-c1nc(Nc3ccccc3)ncc1CC2 | 97.3% (inactive) |
| O=c1[nH]nc(-c2ccccc2)c2c(-c3ccccc3)onc12 | -34% (active) |
| C[C@@H]1COC(Nc2ccc3ncnc(Nc4ccc(OCc5nccs5)c(Cl)c4)c3c2)=N1 | 31.3% (inactive) |
| COc1ccc2c(c1)CCc1[nH]nc(-c3cc(OC)c(OC)c(OC)c3)c1-2 | -20.4% (active) |
